Source: PubChem BioAssay (EPA / NIEHS)
Active and inactive are the calls of the source. How the source made its calls: active means hit-call score of the fitted dose curve at least 0.9, where 1 is the maximum; inactive means score below 0.9.

Assays:
[1] = ATG_DR4_LXR_CIS: Attagene CIS-FACTORIAL HepG2 Assay for human Liver X Receptor (LXR), DR4 submotif (AID 2282929); conditions: HepG2 Attagene DR4 cis-reporter, mRNA transcription; AC50: actives raise or lower the signal unless noted; outcome: actives raise or lower the signal unless noted
In short: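 Measures endogenous transcription factor activity via a DR4-driven reporter transcript in human HepG2 cells. Compounds incubated 24 h; mRNA quantified by RT-PCR and capillary electrophoresis, analysed as gain or loss of signal versus DMSO.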

[2] = target: Aryl hydrocarbon receptor (Homo sapiens) (UniProt P35869); assay: ATG_Ahr_CIS: Attagene CIS-FACTORIAL HepG2 Assay for human Aryl Hydrocarbon Receptor (Ahr) (AID 2282930); conditions: HepG2 AhR cis-factorial reporter transcription; actives raise or lower the signal
In short: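 Transient MRTU transfection of HepG2 → 24 h compound exposure → total RNA, oligo(dT) RT → PCR, 6-FAM extension, HpaI cut → CE fluorescence. DMSO = baseline; bidirectional curve fit.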

[3] = ATG_AP_1_CIS: Attagene CIS-FACTORIAL HepG2 Assay for human Activator Protein 1 (AP-1) (AID 2282931); conditions: HepG2 Attagene cis-factorial AP-1 reporter mRNA; actives raise or lower the signal
In short: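 Bidirectional concentration-response fitting against DMSO controls. Underlying signal: reporter mRNA from cis-promoter constructs in transiently transfected HepG2, measured after 24 h by RT-PCR and capillary electrophoresis.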

[4] = ATG_AP_2_CIS: Attagene CIS-FACTORIAL HepG2 Assay for human Activator Protein 2 (AP-2) (AID 2282932); conditions: HepG2 AP-2 cis-reporter, Attagene transcription factor profiling; AC50: actives raise or lower the signal unless noted; outcome: actives raise or lower the signal unless noted
In short: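 Endogenous transcription factor activity is reported through transfected multiplex reporter constructs in HepG2, after 24 h of compound exposure. Transcripts were quantified by RT-PCR and capillary electrophoresis of fluorescent fragments. Bidirectional fit against DMSO.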

[5] = ATG_BRE_CIS: Attagene CIS-FACTORIAL HepG2 Assay for human Bone Morphogenetic Protein (BMP) Response Element (BRE) (AID 2282933); conditions: HepG2 BMP response element reporter, Attagene transcription factor profiling; actives raise or lower the signal
In short: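 Multiplexed cis-reporter assay, HepG2, 24 h exposure. mRNA from reporter units quantified via RT-PCR/CE; DMSO baseline; bidirectional curve fit.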

[6] = target: Retinoic acid receptor alpha (Homo sapiens) (UniProt P10276); assay: ATG_DR5_RAR_CIS: Attagene CIS-FACTORIAL HepG2 Assay for human Retinoic Acid Receptor Alpha (RARE), DR5 submotif (AID 2282934); conditions: HepG2 Attagene cis-factorial RARE DR5 reporter, mRNA; actives raise or lower the signal;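 on AC50: reporter responds to endogenous RAR alpha beta and gamma in HepG2 not RARA alone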
In short: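 Transient MRTU transfection of HepG2; 24 h compound treatment; TriZol RNA, oligo(dT) RT, PCR, FAM labelling, capillary electrophoresis. Bidirectional fit vs DMSO. Endogenous TF activity at DR5 RARE.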

[7] = target: Transcription factor E2F1 (Homo sapiens) (UniProt Q01094); assay: ATG_E2F_CIS: Attagene CIS-FACTORIAL HepG2 Assay for human E2F Transcription Factor 1 (AID 2282935); conditions: HepG2 Attagene cis-reporter, E2F reporter RNA transcripts; actives raise or lower the signal
In short: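 Gain or loss of reporter transcript, fitted against DMSO, reflects E2F1-driven transcription. Transiently transfected HepG2 dosed 24 h before RNA isolation. Quantified by fluorescent RT-PCR products separated by capillary electrophoresis.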

[8] = ATG_E_Box_CIS: Attagene CIS-FACTORIAL HepG2 Assay for human Enhancer Box (E-box) (AID 2282936); conditions: HepG2 E-box cis-reporter transcription, actives raise or lower the signal
In short: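 E-box-driven reporter transcripts measured in transiently transfected HepG2 after 24 h exposure: RNA reverse-transcribed, PCR-amplified, fluorescently labelled, digested and resolved by capillary electrophoresis. Gain or loss relative to DMSO.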

[9] = ATG_M_61_CIS: Attagene CIS-FACTORIAL HepG2 Assay for M61 Transcription Factor (Internal Marker) (AID 2282937); conditions: HepG2 Attagene CIS-FACTORIAL M61 internal marker reporter; actives raise or lower the signal
In short: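 Fluorescence from labelled cDNA fragments, separated by capillary electrophoresis, quantifies reporter induction. HepG2 cells bearing transiently transfected cis-promoter MRTUs were incubated with test chemical for 24 h; DMSO defined baseline for gain/loss fitting.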

[10] = ATG_EGR_CIS: Attagene CIS-FACTORIAL HepG2 Assay for human Early Growth Response 1 (EGR1) (AID 2282938); conditions: HepG2 Attagene CIS-FACTORIAL EGR reporter mRNA; actives raise or lower the signal
In short: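 Cell-based multiplex transcription assay: HepG2 carrying transfected cis-element reporter units, 24 h chemical treatment. Fluorescence from capillary electrophoresis of RT-PCR products gives mRNA levels; fitting is bidirectional relative to DMSO.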

[11] = ATG_M_19_CIS: Attagene CIS-FACTORIAL HepG2 Assay for M19 Transcription Factor (Internal Marker) (AID 2282939); conditions: HepG2 Attagene CIS-FACTORIAL M19 internal marker reporter; actives raise or lower the signal
In short: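 Signals come from fluorescence of labelled reporter-specific PCR fragments resolved by capillary electrophoresis, following 24 h treatment of HepG2 cells transfected with cis-promoter reporter units; activity was fitted in both directions relative to DMSO.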

[12] = ATG_ERE_CIS: Attagene CIS-FACTORIAL HepG2 Assay for Estrogen Response Element (ERE) (AID 2282940); conditions: HepG2 ERE cis-reporter, Attagene RNA transcript; actives raise or lower the signal
In short: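 Fluorescence of capillary-separated, FAM-labelled reporter cDNA fragments indicates reporter mRNA levels in HepG2 cells exposed to chemicals for 24 h. Transient transfection with cis-regulated units; data fitted in both directions against DMSO.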

[13] = ATG_Ets_CIS: Attagene CIS-FACTORIAL HepG2 Assay for human Erythroblast Transformation Specific (ETS) (AID 2282941); conditions: HepG2 ETS cis-reporter transcription; AC50: actives raise or lower the signal unless noted; outcome: actives raise or lower the signal unless noted
In short: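 Bidirectional fit versus DMSO of reporter mRNA signal, detected by RT-PCR and capillary electrophoresis in HepG2 cells transiently transfected with cis-element reporters and dosed 24 h.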

[14] = target: Hepatocyte nuclear factor 3-beta (Homo sapiens) (UniProt Q9Y261); assay: ATG_FoxA2_CIS: Attagene CIS-FACTORIAL HepG2 Assay for human Forkhead box A2 (FOXA2) (AID 2282942); conditions: HepG2 cis-reporter transcription factor activity, 24 h; actives raise or lower the signal
In short: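 In transiently transfected human HepG2 cells, promoter-driven reporter mRNA levels after 24 h chemical exposure are determined via RT-PCR with capillary electrophoresis. DMSO serves as baseline for bidirectional fitting.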

[15] = ATG_FoxO_CIS: Attagene CIS-FACTORIAL HepG2 Assay for human Forkhead box O (FoxO) (AID 2282943); conditions: HepG2 Attagene cis-reporter, FoxO element, mRNA; actives raise or lower the signal
In short: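 HepG2, transient MRTU transfection (cis element, endogenous TFs). Dose 24 h. TriZol RNA → oligo(dT) RT → PCR → 6-FAM primer extension → HpaI cut → CE. Gain/loss vs DMSO.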

[16] = ATG_GATA_CIS: Attagene CIS-FACTORIAL HepG2 Assay for human GATA Binding Protein (AID 2282944); conditions: HepG2 GATA cis-element reporter, Attagene multiplex mRNA; actives raise or lower the signal
In short: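 After transfecting HepG2 cells with multiple cis-regulated reporter units, chemicals are dosed for 24 h; isolated RNA undergoes RT-PCR and fluorescent labeling before capillary electrophoresis, with activity expressed against DMSO.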

[17] = ATG_GLI_CIS: Attagene CIS-FACTORIAL HepG2 Assay for human Zinc Finger Protein GLI1 (AID 2282945); conditions: HepG2, Attagene cis-factorial reporter mRNA, GLI element; actives raise or lower the signal
In short: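 Bidirectional curve fits relative to DMSO, using reporter mRNA levels from RT-PCR plus capillary electrophoresis. Cells were HepG2 transiently carrying cis-regulated reporter constructs, harvested 24 h after dosing.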

[18] = target: Bile acid receptor (Homo sapiens) (UniProt Q96RI1); assay: ATG_IR1_CIS: Attagene CIS-FACTORIAL HepG2 Assay for human Nuclear Receptor Subfamily 1 Group H Member 4 (NR1H4), IR1 submotif (AID 2282946); conditions: IR1 reporter transcription, actives raise or lower the signal
In short: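 HepG2 cells transiently transfected with multiplexed cis-element reporter units read endogenous transcription factor activity. After 24 h compound exposure, reporter mRNA was quantified by RT-PCR, fluorescent labelling, HpaI digestion and capillary electrophoresis; bidirectional fitting versus DMSO baseline.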

[19] = ATG_GRE_CIS: Attagene CIS-FACTORIAL HepG2 Assay for human Glucocorticoid Response Elements (GRE) (AID 2282947); conditions: HepG2 GRE cis-reporter, Attagene multiplex mRNA; AC50: actives raise or lower the signal unless noted; outcome: actives raise or lower the signal unless noted
In short: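 Reporter transcripts read by RT-PCR with capillary electrophoresis fluorescence after a 24 h chemical exposure of HepG2 cells transiently transfected with multiple cis-element reporter units. Gain or loss fitted against DMSO.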

[20] = ATG_ISRE_CIS: Attagene CIS-FACTORIAL HepG2 Assay for human Interferon Regulatory Factor 1 (IRF1) binding to an Interferon-Stimulated Response Element (ISRE) (AID 2282948); conditions: HepG2 ISRE cis-reporter (Attagene), mRNA transcription readout; actives raise or lower the signal
In short: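 Uses HepG2 liver cells transfected with cis-regulated reporters and measures mRNA 24 h post-dosing through RT-PCR, primer-extension labelling and capillary electrophoresis, with DMSO as negative control.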

Measured: AC50

Chain of Bile acid receptor (Homo sapiens) (Q96RI1 whole entry, looked up): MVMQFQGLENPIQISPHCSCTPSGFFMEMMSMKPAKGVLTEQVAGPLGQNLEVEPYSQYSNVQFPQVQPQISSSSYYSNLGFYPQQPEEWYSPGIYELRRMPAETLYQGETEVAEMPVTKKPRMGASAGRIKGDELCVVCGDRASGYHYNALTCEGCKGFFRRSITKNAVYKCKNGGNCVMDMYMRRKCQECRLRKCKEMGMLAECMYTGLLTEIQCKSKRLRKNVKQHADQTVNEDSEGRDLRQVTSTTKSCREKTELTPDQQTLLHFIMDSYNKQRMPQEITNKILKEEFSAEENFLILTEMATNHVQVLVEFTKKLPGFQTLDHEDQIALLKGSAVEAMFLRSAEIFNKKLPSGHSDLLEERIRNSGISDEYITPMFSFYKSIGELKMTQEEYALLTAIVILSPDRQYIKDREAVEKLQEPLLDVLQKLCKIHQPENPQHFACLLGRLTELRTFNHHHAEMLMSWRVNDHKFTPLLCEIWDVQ
Chain of Retinoic acid receptor alpha (Homo sapiens) (P10276 whole entry, looked up): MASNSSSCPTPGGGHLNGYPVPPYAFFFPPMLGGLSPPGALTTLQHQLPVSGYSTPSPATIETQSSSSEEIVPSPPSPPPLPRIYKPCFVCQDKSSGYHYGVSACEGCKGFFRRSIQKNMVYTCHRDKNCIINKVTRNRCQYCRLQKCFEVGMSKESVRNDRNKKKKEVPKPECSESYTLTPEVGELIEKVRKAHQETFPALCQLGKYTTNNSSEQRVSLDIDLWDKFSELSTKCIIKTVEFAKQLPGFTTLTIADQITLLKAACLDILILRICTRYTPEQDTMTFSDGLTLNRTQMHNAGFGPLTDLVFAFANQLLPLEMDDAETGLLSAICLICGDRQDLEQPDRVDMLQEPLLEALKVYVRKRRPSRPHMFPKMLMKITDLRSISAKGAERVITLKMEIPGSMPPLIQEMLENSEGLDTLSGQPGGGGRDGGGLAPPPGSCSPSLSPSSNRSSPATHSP
Chain of Transcription factor E2F1 (Homo sapiens) (Q01094 whole entry, looked up): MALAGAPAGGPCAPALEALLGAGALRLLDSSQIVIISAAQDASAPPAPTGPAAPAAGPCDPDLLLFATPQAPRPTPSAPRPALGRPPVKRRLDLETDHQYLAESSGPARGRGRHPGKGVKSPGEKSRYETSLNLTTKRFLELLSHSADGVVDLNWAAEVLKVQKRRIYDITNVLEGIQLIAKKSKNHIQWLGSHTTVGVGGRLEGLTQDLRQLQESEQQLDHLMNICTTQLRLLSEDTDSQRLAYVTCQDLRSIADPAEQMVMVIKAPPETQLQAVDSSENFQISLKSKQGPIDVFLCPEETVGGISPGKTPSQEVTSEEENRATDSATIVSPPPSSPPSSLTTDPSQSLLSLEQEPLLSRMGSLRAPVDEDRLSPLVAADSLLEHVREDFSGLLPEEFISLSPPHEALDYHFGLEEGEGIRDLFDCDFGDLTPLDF
Chain of Aryl hydrocarbon receptor (Homo sapiens) (P35869 whole entry, looked up): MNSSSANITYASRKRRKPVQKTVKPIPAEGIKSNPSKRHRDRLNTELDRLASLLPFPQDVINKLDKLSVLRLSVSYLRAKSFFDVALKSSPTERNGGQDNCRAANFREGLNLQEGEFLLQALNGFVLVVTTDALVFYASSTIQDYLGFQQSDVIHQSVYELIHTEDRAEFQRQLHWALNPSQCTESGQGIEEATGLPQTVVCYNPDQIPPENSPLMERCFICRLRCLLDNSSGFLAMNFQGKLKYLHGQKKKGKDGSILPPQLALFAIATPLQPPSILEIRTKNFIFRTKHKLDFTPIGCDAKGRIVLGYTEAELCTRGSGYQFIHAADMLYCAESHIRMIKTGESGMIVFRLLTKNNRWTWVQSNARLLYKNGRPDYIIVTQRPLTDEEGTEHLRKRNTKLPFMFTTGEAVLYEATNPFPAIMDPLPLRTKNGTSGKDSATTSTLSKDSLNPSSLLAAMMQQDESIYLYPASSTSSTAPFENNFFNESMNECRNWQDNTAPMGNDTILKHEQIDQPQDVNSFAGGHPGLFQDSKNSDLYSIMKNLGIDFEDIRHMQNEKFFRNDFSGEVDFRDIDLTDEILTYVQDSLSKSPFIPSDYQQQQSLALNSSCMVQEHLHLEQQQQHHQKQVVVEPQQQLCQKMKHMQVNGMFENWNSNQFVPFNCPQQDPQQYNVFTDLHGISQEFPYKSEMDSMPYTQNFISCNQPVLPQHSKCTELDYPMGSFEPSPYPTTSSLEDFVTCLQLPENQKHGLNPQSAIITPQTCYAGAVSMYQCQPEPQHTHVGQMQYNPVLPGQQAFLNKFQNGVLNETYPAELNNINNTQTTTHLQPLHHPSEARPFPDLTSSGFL
Chain of Hepatocyte nuclear factor 3-beta (Homo sapiens) (Q9Y261 whole entry, looked up): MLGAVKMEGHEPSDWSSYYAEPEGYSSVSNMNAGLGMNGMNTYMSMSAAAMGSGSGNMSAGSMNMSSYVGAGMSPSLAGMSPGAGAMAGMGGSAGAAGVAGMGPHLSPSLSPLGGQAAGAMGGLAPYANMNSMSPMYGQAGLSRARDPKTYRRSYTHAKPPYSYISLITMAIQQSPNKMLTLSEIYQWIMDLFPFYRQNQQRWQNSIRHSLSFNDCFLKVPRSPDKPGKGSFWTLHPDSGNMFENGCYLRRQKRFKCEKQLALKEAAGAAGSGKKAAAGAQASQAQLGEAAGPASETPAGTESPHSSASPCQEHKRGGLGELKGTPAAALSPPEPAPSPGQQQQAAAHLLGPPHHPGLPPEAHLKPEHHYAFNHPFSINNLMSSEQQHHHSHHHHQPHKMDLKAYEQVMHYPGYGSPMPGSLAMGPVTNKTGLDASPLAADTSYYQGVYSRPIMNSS

CCN(CCC#N)c1ccccc1
inactive: all assays above

FC(F)=C(F)C(F)(F)C(F)(F)C(F)(F)C(F)F
inactive: all assays above

Cc1cc(Cc2cc(C)cc(C(C)(C)C)c2O)c(O)c(C(C)(C)C)c1
inactive: [4] | [5] | [8] | [9] | [11] | [12] | [16] | [19]
active: [1] 100 µM | [2] 55.6 µM | [3] 24.9 µM | [6] 11.4 µM | [7] 170 µM | [10] 100 µM | [13] 79.4 µM | [14] 128 µM | [15] 51.4 µM | [17] 165 µM | [18] 169 µM
